Screening results deposited in PubChem BioAssay by several laboratories.
Most compounds without a hit are left out; they make up all but 6.6% or so of the library.
FBA Mtb inh = Mtb fructose-bisphosphate aldolase inhibition. P9WQA3. purified M. tuberculosis FBA, fluorescence read-out. inhibition, % at 1 µM. 360,000 tested, 2.3% active; in the data active = inhibition above about 27%
Autofluor counter = counter-screen for toxin protease inhibitors: compound fluorescence | compound autofluorescence counterscreen, microsphere flow cytometry; stronger effect = higher value | fluorescence intensity (test concentration not listed) | 360,000 tested, 3.1% active | AID 624483; in the data active = fluorescence intensity above about 16000; inconclusive = no clear call, values can overlap the other calls
BoNT F protease = blocks Botulinum neurotoxin F light chain protease; Multiplex microsphere protease cleavage assay, flow cytometry; inhibition, % at 10 µM; 360,000 tested, 0.22% active; in the data active = inhibition above about 35%, passing the limit was not always enough; inconclusive = no clear call, values can overlap the other calls
GDH-TPI inh = inhibits GDH-TPI coupling enzymes, artifact for Mtb FBA screen | GDH-TPI coupled enzyme counterscreen, NADH absorbance | inhibition, % at 4.8 µM | 360,000 tested, 1.2% active; in the data active = inhibition above about 30%
Anthrax LF prot = anthrax lethal factor protease inhibition. P15917. multiplex microsphere protease cleavage assay, LF. inhibition, % at 10 µM. 360,000 tested, 0.12% active. AID 588501
Target sequence (P15917 whole entry, looked up): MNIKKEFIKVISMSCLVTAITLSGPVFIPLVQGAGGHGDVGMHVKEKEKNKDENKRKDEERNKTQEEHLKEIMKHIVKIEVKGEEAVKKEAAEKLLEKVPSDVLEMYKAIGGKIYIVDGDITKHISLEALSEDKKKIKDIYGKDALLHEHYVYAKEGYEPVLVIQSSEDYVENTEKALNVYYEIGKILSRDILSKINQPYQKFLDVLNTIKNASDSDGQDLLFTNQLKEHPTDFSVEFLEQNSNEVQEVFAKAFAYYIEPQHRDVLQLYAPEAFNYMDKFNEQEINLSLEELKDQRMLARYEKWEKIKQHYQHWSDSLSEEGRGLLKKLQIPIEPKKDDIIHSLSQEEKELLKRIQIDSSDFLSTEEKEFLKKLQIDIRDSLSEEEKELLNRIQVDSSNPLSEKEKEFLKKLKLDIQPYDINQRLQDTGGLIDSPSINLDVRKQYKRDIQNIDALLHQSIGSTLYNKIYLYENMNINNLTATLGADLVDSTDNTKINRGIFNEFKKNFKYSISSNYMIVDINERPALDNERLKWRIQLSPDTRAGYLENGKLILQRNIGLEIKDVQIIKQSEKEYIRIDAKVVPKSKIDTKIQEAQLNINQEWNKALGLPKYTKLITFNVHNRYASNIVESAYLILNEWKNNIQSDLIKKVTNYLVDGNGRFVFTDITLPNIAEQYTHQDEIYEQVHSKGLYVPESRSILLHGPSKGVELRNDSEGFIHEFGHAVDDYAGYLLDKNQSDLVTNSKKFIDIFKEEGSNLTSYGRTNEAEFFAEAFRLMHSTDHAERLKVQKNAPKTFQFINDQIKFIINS
BoNT A protease = inhibitors of Botulinum neurotoxin A light chain protease. 360,000 tested, 0.17% active. AID 588499. inhibition, % at 10 µM. multiplex microsphere protease substrate cleavage, flow cytometry
Large screens that a line does not name were inactive. Cut-off read from the data, not from the text of the source, unless noted: active = inhibition above about 30%; inconclusive = no clear call, values can overlap the other calls; inactive = below that.

CC(=O)N1CCn2c3c(c4cc(C)ccc42)CCCC31 (stereo unspecified)	none
CNC(=O)c1cc2cc(OC)ccc2n1CCN(Cc1ccccc1)Cc1ccccc1	none
O=C(CSc1nc2ccccc2s1)c1cc2ccccc2o1	Autofluor counter 23696
CCCCN(C)CCNC(=O)CN1C(=O)CSc2ccc(S(=O)(=O)N3CCCC3)cc21	none
CN1CCN(c2ccc(C(F)(F)F)cc2NC(=O)Nc2ccccc2)CC1	none
Cc1cc(-c2ccccc2)nc(N2CCC(C(=O)NC(C)C)CC2)n1	Autofluor counter 16521
CCn1c(SCc2nc(CC(=O)Nc3ccccc3OC)no2)nnc1-c1cccs1	Autofluor counter 22928
COc1cc(/C=N/NC(=O)c2cn(-c3cccc(C)n3)cn2)ccc1O	GDH-TPI inh 34
COc1ccc(C(O)c2ncc(-c3ccccc3OC)[nH]2)cc1F (stereo unspecified)	none
CCCCOc1ccc(Cl)cc1CSc1nnc(CC)n1N	Autofluor counter 24086
NC(=O)C(=O)NCCCN1CCOCC1	none
COc1cc(/C=N/Nc2nc(C)cc(C)n2)cc(OC)c1OC	none
COc1ccccc1-c1cnc(C(O)c2cccc(C)c2C)[nH]1 (stereo unspecified)	none
CC(=O)Nc1cccc(-c2csc(N)n2)c1	none
COc1ccc(COc2ccccc2C(=O)Nc2ccccn2)cc1[N+](=O)[O-]	none
CC1(CC(=O)N/N=C/c2ccc(-c3ccc(C(=O)O)cc3)o2)OCCO1	GDH-TPI inh 60
Cc1nc(Nc2ccc3c(c2)OCO3)c2oc3ccccc3c2n1	Autofluor counter 24138, BoNT A protease inconclusive
CCn1c(COc2ccccc2)nnc1SCC(=O)CC(=O)Nc1ccccc1OC	Autofluor counter 21864
CC(=O)NC(NC(C)=O)c1ccc(N(C)C)cc1	GDH-TPI inh 47
COc1cc(OC)c(OC)cc1CNCCNC(=O)c1ccco1	none
Cc1ccc(S(=O)(=O)N(C)C)cc1NC(=S)NC12CC3CC(CC(C3)C1)C2	FBA Mtb inh active
N#C/C(=C\c1ccc(OCC(N)=O)cc1)S(=O)(=O)c1ccccc1	none
CCCOc1ccc(/C=C/c2c([N+](=O)[O-])c(=O)n(C)c(=O)n2C)cc1	BoNT F protease inconclusive, GDH-TPI inh 39, BoNT A protease inconclusive
Cc1ccccc1C(=O)Nc1ccccc1C(=O)NCc1ccccc1	Autofluor counter 21881
CCC(=O)Oc1ccc(C(=O)Nc2ccc3c(c2)C(=O)N(C2CCCCC2)C3=O)cc1	Autofluor counter 19149
CC(=O)Nc1cccc(C(=O)OC(C(=O)c2ccc(C)c(C)c2)c2ccccc2)c1 (stereo unspecified)	Autofluor counter 19826
O=C(NN=Cc1ccc(F)c(F)c1)c1ccc(NS(=O)(=O)c2cccs2)cc1	GDH-TPI inh 46
Cc1cc(CNC(=O)Cc2c(F)cccc2Cl)nn1C	Autofluor counter 19997
CCn1nc(NS(=O)(=O)c2ccc(F)cc2)c2cc3cccc(C)c3nc21	none
O=C(COC(=O)c1ccc(Br)o1)Nc1cccc(S(=O)(=O)N2CCCCCC2)c1	none (no result: Autofluor counter, BoNT F protease, Anthrax LF prot, BoNT A protease)
O=S(=O)(Cc1ccccc1)N1CCc2ccccc2C1	Autofluor counter 26161, BoNT A protease inconclusive
O=C(NN=C1CCCCCCCCCCC1)c1cccc(S(=O)(=O)N2CCOCC2)c1	none
Cc1nn(S(=O)(=O)c2ccc(F)cc2)c(C)c1S(=O)(=O)N1CCOCC1	none
CCOC(=O)C1CCCN(Cc2c(F)cccc2Cl)C1 (stereo unspecified)	Autofluor counter 20111
CC(=O)Nc1cncc(-c2ccc(CN(C)C)cc2)n1	none
COc1ccc(/C=C2\SC(=O)N(CCC(=O)Nc3ccc(S(=O)(=O)Nc4nccs4)cc3)C2=O)cc1	none
O=C(Cn1cc(C(F)(F)F)ccc1=O)N/N=C/c1cccc(Cl)c1	none
C=CCn1c(C(CCC(C)C)CC(C)(C)O)n[nH]c1=S (stereo unspecified)	Autofluor counter 24772
O=C(CN(C(=O)Cn1nnc(-c2ccccc2F)n1)c1cccc2c1CCCC2)NCc1ccccc1	Autofluor counter inconclusive, BoNT F protease inconclusive, BoNT A protease inconclusive
CN(C)C(=O)CNc1ccn2nc(-c3cccc(Cl)c3)cc2n1	none
CN(C)CCCNc1oc(-c2cccc(Cl)c2)nc1C#N	FBA Mtb inh 174
Cc1ccc(S(=O)(=O)N2CCCCC2)cc1NC(=O)CNC(C)c1ccc(Cl)c(Cl)c1 (stereo unspecified)	none
NC(=S)N/N=C/c1ncc(C(F)(F)F)cc1Cl	GDH-TPI inh 46
CCOC(=O)C1=C(C)N(CCCC(=O)O)C(=O)NC1C(CC)CC (stereo unspecified)	none
COc1ccc(NC(=S)NCc2ccccc2Cl)c(OC)c1	none
CCOc1ccc(C2OC34CCCCC3C(C#N)(C#N)C2(C#N)C(=N)O4)cc1OC (stereo unspecified)	FBA Mtb inh 74.6
